According to the supplement of paper PMC9446081:
± gives the standard deviation of the averaged measurements.

Tests used:
Assay in all cases: relative enzymatic activity vs untreated control (fraction); higher = less inhibition
Conditions in all cases: 100 µM; incubation time: 2 h at 37 C
[1] = system: DNA gyrase
Procedure: (§1)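 In vitro enzymatic inhibition assays (ProFoldin kits) for 12 purified essential E. coli enzymes or complexes, each treated with 218 active antibacterial compounds at 100 µM for 2 h at 37°C. Read-outs were fluorescence or absorbance (phosphate detection, dye binding), converted to activity via standard curves and expressed relative to untreated DMSO controls.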

[2] = biological target: DNA helicase (UniProt P0ACB1)
Procedure: as §1

[3] = biological target: DNA ligase (UniProt B1XA82)
Procedure: as §1

[4] = biological target: DNA polymerase (UniProt P10443)
Procedure: as §1

[5] = biological target: DNA primase (UniProt P0ABS7)
Procedure: as §1

[6] = biological target: GlmU (UniProt A7ZTU1)
Procedure: as §1

[7] = biological target: Guanlyate kinase (UniProt Q0TBG1)
Procedure: as §1

[8] = biological target: MurA (UniProt Q3YX52)
Procedure: as §1

[9] = biological target: T1, MurD (UniProt P14900)
T1 sequence (whole entry): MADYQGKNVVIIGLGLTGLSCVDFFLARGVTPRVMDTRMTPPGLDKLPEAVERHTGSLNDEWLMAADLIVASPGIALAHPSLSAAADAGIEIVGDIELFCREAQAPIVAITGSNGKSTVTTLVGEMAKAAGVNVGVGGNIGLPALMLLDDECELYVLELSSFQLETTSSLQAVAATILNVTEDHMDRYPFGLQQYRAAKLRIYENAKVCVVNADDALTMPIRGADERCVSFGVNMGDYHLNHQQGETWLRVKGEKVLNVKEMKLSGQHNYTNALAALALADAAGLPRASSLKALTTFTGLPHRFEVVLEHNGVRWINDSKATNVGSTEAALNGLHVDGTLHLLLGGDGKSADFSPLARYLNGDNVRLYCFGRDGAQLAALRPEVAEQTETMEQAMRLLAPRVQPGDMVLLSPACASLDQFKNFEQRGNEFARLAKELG
Procedure: as §1

[10] = biological target: T2, MurF (UniProt P11880)
T2 sequence (whole entry): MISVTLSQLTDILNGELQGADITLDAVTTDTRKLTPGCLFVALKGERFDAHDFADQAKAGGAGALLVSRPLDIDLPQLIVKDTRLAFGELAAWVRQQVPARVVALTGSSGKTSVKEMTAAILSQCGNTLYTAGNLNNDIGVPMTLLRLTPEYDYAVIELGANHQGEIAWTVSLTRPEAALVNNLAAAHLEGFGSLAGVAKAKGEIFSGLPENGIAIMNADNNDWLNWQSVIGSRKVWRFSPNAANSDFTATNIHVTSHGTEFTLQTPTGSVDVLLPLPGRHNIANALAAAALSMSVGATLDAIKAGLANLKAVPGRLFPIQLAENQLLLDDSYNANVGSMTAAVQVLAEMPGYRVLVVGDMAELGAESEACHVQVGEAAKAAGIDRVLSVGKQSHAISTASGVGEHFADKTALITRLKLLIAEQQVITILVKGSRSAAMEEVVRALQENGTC
Procedure: as §1

[11] = system: RNA polymerase
Procedure: as §1

Chain of DNA ligase (B1XA82 whole entry): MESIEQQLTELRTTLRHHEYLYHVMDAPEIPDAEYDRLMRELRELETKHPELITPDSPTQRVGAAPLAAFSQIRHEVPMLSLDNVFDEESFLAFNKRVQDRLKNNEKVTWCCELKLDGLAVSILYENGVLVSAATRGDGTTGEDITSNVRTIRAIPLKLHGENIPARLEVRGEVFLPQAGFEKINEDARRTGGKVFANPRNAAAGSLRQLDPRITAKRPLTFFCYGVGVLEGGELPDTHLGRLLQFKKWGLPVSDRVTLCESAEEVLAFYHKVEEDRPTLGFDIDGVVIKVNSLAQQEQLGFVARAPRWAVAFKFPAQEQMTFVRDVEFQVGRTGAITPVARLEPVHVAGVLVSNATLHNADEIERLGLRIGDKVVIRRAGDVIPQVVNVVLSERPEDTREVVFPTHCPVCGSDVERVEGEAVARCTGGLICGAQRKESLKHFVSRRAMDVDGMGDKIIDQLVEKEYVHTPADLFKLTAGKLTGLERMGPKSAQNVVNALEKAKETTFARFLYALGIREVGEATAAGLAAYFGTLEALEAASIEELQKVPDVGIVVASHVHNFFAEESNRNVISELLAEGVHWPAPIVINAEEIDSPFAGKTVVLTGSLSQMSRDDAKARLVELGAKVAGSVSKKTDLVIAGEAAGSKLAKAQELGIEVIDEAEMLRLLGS
Chain of MurA (Q3YX52 whole entry): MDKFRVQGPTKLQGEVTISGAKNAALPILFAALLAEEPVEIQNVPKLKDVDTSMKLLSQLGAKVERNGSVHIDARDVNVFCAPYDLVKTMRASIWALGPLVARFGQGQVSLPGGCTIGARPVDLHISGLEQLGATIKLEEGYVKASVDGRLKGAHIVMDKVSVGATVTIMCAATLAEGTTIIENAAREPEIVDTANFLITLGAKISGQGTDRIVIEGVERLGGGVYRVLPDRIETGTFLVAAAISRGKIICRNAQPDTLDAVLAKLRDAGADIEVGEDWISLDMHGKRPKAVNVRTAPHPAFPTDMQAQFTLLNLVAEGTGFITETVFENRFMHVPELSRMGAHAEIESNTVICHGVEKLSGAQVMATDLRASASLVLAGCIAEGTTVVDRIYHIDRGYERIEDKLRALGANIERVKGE
Chain of DNA polymerase (P10443 whole entry): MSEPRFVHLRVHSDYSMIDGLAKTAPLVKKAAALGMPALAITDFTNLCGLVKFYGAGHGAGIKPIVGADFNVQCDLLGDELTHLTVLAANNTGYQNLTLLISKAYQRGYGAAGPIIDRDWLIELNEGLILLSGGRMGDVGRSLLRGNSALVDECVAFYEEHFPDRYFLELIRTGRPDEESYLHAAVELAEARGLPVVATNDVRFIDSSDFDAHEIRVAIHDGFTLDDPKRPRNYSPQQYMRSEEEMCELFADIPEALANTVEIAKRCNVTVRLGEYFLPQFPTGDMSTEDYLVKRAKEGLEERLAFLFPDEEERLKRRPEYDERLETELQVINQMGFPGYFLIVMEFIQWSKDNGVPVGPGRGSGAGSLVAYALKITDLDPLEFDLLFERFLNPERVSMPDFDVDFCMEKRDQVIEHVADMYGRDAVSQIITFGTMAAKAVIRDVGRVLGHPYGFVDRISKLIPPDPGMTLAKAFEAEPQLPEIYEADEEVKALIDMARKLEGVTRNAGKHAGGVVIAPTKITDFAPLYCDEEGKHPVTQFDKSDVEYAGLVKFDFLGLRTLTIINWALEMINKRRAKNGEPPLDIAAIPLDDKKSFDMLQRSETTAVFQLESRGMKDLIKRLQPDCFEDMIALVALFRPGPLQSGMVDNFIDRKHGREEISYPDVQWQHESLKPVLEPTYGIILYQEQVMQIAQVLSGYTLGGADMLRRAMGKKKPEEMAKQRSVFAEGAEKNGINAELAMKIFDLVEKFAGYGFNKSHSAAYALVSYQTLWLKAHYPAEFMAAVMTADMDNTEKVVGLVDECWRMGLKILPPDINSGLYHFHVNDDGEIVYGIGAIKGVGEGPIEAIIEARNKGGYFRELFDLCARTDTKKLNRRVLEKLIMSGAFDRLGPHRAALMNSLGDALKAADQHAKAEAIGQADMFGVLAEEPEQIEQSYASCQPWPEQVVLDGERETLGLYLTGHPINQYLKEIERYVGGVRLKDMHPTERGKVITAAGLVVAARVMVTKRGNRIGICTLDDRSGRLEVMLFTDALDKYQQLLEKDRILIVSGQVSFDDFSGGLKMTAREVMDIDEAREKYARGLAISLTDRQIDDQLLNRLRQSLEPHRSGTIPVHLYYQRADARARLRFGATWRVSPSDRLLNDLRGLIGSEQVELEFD
Chain of Guanlyate kinase (Q0TBG1 whole entry): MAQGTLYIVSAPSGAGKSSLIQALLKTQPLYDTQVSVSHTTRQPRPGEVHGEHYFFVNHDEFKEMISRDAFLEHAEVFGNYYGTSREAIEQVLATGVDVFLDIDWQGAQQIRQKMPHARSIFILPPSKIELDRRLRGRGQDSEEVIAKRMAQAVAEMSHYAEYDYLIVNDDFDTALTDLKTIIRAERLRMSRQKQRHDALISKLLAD
Chain of DNA primase (P0ABS7 whole entry): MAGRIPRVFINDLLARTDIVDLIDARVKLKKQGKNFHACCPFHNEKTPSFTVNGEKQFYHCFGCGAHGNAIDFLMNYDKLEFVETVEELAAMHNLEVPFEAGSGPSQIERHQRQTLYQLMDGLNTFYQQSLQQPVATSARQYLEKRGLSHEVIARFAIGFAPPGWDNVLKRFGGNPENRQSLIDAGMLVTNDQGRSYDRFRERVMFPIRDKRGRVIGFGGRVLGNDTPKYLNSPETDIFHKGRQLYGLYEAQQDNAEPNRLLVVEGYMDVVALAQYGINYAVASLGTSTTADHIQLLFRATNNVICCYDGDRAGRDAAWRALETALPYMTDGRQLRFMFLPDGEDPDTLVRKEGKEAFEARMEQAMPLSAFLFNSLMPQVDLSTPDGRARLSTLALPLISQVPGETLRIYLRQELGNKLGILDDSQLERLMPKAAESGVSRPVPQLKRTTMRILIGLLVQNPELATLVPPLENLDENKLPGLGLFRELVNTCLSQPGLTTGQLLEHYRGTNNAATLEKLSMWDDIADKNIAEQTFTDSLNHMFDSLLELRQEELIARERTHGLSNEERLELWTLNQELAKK
Chain of GlmU (A7ZTU1 whole entry, looked up): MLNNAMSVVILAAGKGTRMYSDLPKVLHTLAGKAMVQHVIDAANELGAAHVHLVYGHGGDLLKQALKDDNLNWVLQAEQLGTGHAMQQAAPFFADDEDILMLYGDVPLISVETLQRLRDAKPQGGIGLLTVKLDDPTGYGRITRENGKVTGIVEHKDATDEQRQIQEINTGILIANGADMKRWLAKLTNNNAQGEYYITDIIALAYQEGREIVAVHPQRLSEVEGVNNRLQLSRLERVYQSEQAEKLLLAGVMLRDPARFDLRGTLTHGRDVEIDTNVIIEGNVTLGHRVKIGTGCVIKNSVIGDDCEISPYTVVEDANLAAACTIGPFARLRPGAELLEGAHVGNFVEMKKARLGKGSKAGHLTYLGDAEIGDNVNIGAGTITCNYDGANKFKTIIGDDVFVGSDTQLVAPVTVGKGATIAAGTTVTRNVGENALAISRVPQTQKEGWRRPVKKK
Chain of DNA helicase (P0ACB1 whole entry): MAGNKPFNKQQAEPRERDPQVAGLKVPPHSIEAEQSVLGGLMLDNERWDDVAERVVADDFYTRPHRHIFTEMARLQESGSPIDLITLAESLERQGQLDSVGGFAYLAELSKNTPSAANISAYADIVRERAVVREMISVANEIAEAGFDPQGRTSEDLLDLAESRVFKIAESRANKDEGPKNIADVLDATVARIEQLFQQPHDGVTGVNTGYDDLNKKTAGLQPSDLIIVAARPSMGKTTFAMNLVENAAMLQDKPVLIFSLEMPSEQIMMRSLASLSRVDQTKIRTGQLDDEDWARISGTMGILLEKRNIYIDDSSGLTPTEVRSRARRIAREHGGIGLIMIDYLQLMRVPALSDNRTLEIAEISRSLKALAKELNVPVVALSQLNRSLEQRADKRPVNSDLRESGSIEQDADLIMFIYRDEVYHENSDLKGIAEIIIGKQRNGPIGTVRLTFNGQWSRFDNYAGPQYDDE

Structure (SMILES) | relative enzymatic activity [1] | relative enzymatic activity [2] | relative enzymatic activity [3] | relative enzymatic activity [4] | relative enzymatic activity [5] | relative enzymatic activity [6] | relative enzymatic activity [7] | relative enzymatic activity [8] | relative enzymatic activity [9] | relative enzymatic activity [10] | relative enzymatic activity [11]
CN[C@@H]1[C@H](O[C@H]2[C@H](O[C@@H]3[C@@H](O)[C@H](O)[C@@H](NC(=N)N)[C@H](O)[C@H]3NC(=N)N)O[C@@H](C)[C@]2(O)CO)O[C@@H](CO)[C@H](O)[C@H]1O.CN[C@@H]1[C@H](O[C@H]2[C@H](O[C@@H]3[C@@H](O)[C@H](O)[C@@H](NC(=N)N)[C@H](O)[C@H]3NC(=N)N)O[C@@H](C)[C@]2(O)CO)O[C@@H](CO)[C@H](O)[C@H]1O | 0.527 ± 0.36 | 0.498 ± 0.089 | 1.09 ± 0.32 | 1.08 ± 0.055 | 0.853 ± 0.0042 | 1.001 ± 0.0056 | 0.983 ± 0.047 | 0.803 ± 0.02 | 0.922 ± 0.86 | 0.524 ± 0.73 | 0.481 ± 0.52
CO[C@@]12[C@@H]3N[C@@H]3CN1C1=C(C(=O)C(N)=C(C)C1=O)[C@@H]2COC(N)=O | 1.25 ± 0.4 | 0.689 ± 0.37 | 0.844 ± 0.031 | 1.17 ± 0.19 | 0.837 ± 0.014 | 0.979 ± 0.0078 | 0.861 ± 0.01 | 0.431 ± 0.072 | 0.615 ± 0.42 | 0.942 ± 0.24 | 0.82 ± 0.035
O=C1CN(N=Cc2ccc([N+](=O)[O-])o2)C(=O)N1 | 1.07 ± 0.045 | 0.467 ± 0.062 | 1.42 ± 0.59 | 1.32 ± 0.47 | 0.655 ± 0.11 | 0.964 ± 0.044 | 0.855 ± 0.027 | 0.649 ± 0.061 | 0.593 ± 0.41 | 0.96 ± 0.23 | 0.815 ± 0.028
CNC1C(O)C(NC)C2OC3(O)C(=O)CC(C)OC3OC2C1O.Cl.Cl (stereo not drawn) | 0.963 ± 0.22 | 0.484 ± 0.0079 | 1.07 ± 0.22 | 1.35 ± 0.45 | 0.693 ± 0.19 | 1.02 ± 0.015 | 0.421 ± 0.021 | 0.4888 ± 0.0032 | 0.533 ± 0.35 | 0.898 ± 0.16 | 0.871 ± 0.064
COC1(NC(=O)Cc2cccs2)C(=O)N2C(C(=O)[O-])=C(COC(N)=O)CSC21.[Na+] (stereo not drawn) | 1.11 ± 0.041 | 0.48 ± 0.015 | 0.855 ± 0.14 | 1.41 ± 0.51 | 0.663 ± 0.13 | 0.984 ± 0.011 | 1.08 ± 0.062 | 0.0814 ± 0.021 | 0.574 ± 0.37 | 1.01 ± 0.21 | 0.829 ± 0.017
NCC1OC(OC2C(N)CC(N)C(OC3OC(CO)C(O)C(N)C3O)C2O)C(N)C(O)C1O.O=S(=O)(O)O (stereo not drawn) | 0.685 ± 0.063 | 0.381 ± 0.53 | 0.834 ± 0.15 | 0.924 ± 0.43 | 0.539 ± 0.052 | 0.956 ± 0.069 | 0.589 ± 0.046 | 0.257 ± 0.04 | 0.647 ± 0.44 | 0.958 ± 0.17 | 0.537 ± 0.016
CN(C)CCOC(c1ccccc1)c1ccccc1.Cn1c(=O)c2[nH]c(Cl)nc2n(C)c1=O | 0.811 ± 0.45 | 0.604 ± 0.17 | 1.01 ± 0.12 | 1.32 ± 0.34 | 0.75 ± 0.22 | 0.939 ± 0.018 | 1.05 ± 0.066 | 0.697 ± 0.022 | 0.596 ± 0.39 | 0.534 ± 0.75 | 0.923 ± 0.069
O=C(O)P(=O)(O)O | 0.105 ± 0.15 | 0.549 ± 0.16 | 0.871 ± 0.14 | 0.703 ± 0.39 | 0.775 ± 0.04 | 1 ± 0.014 | 0.914 ± 0.092 | 0.79 ± 0.12 | 0.6 ± 0.4 | 0.945 ± 0.24 | 0.8 ± 0.14
